JMJD2E inh: inhibitors of human JMJD2E histone demethylase | JMJD2E catalytic domain, FDH-coupled NADH fluorescence (FDH is formaldehyde dehydrogenase) | Potency, µM (series often up to 57.1 µM), inactives show top-dose activity change, negative = inhibition, hits mostly inhibitors | actives 1.6% (n = 230,000) | AID 2147; active means well fitted inhibition curve with a large enough effect, not every such curve was filed as active; inconclusive means small, poorly fitted or top-dose-only effect, or another doubt; inactive means no such curve, though single readings can be large or run the other way;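 further: 0% = wells with enzyme and -100% = buffer wells without enzyme; nearly all actives have a fitted effect of over 50% in size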
TR SRC2 fluor cs: alters Texas Red total fluorescence, flagging assay interference; TRb/SRC2 Texas Red total fluorescence interference; Potency, µM (highest dose often 106 µM), for inactives: top-dose fluorescence change, negative = quenching; actives 0.29% (n = 280,000); AID 1479; active means well fitted curve in either direction with a large enough effect; inconclusive means small, poorly fitted or top-dose-only effect
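Flags fluorescent or light-absorbing compounds by total fluorescence, S + 2P, at 555 nm excitation and 632 nm emission. Mixture: 20 nM Texas Red SRC2 peptide, 0.6 uM human TRb LBD, 1 uM T3, 5% DMSO; compound exposure 5 h at ambient temperature.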
Tau fibril ThT: inhibitors of human tau fibril formation, thioflavin T binding | Potency, µM (series often up to 57.4 µM), without a hit: at the highest dose activity, negative = inhibition, actives largely listed as inhibitors | P10636 | recombinant tau K18 P301L, heparin-induced fibrillization, ThT fluorescence | actives 2.1% (n = 270,000); further: nearly all actives have a fitted effect of over 55% in size
Target sequence (P10636 561-689 P618L limits assumed): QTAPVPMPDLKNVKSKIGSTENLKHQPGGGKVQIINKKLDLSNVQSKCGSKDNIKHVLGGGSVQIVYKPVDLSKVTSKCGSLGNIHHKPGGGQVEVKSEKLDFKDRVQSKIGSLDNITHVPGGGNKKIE
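Heparin-induced (20 uM) aggregation of recombinant human K18 P301L tau, 15 uM unlabeled with 0.24 uM labeled, pH 7 acetate buffer, 6 hr at 37 C with compound. Fibrils quantified by 30 uM ThT fluorescence after 1 hr ambient incubation.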
Tau fluor cs: counter-screen for tau fibril formation inhibitors; tau K18 P301L (four-repeat tau fragment) Alexa594 fluorescence, heparin fibrillization; Potency, µM (series often up to 57.7 µM), without a hit: at the highest dose activity change, negative = decrease; actives 0.93% (n = 280,000); further: nearly all actives have a fitted effect of over 55% in size
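Human K18 P301L tau (15 uM unlabeled plus 0.24 uM Alexa 594-labeled, final) in 100 mM sodium acetate pH 7 was mixed with compound and 20 uM heparin and incubated 6 hr at 37 C.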
Tau FP inhib: inhibitors of human tau fibril formation; P10636; K18 P301L tau heparin fibrillization, Alexa594 FP, 6 h; Potency, µM (titrated, usually from 57.7 µM), for inactives: at the top dose activity, negative = inhibition, usual class: inhibitors; actives 0.39% (n = 280,000); AID 1468; further: nearly all actives have a fitted effect of over 55% in size
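FP of Alexa 594-tau after heparin (20 uM) induction. Substrate: human K18 P301L, 15 uM unlabeled, 0.24 uM labeled. Buffer 100 mM sodium acetate pH 7. 6 hr, 37 C.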
TRb SRC2 PPI: inhibitors of human thyroid hormone receptor beta-SRC2 interaction. Potency, µM (highest dose often 106 µM), for inactives: top-dose activity change, negative = inhibition, usual class: inhibitors. P10828. AID 1469. actives 0.065% (n = 280,000). TRbeta-SRC2 peptide binding, fluorescence polarization; receptor liganded with 1 µM T3;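 further: plate controls were bound peptide for no effect and peptide without receptor for full effect; nearly all actives have a fitted effect of over 50% in size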
Target sequence (P10828 whole entry, looked up): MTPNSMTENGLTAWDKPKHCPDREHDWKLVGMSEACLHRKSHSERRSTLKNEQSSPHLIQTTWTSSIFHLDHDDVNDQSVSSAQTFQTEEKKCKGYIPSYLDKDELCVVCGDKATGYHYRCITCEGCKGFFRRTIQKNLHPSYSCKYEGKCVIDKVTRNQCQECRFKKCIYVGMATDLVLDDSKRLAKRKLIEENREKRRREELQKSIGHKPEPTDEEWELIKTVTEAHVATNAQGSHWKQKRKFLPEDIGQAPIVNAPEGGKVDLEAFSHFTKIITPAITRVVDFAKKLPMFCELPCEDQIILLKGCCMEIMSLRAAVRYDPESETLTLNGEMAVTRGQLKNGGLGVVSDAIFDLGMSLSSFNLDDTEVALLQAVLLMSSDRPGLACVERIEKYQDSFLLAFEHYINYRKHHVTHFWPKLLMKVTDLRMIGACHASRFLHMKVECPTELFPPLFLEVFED
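Compounds were added to 0.6 uM TRb ligand-binding domain and 20 nM Texas Red-labeled SRC2 peptide in Tris buffer containing 1 uM T3, incubated 5 hr at ambient temperature, then read by fluorescence polarization.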
Active calls of the source: *; ? = inconclusive; nt = no result given; ! = not active in a repeat; [ ] = dose if it differs, or a comment. An excerpt weighted towards active compounds, which were near 3.5% of everything screened. Unless noted, the call rests on the fitted dose curve; in most records, active means well fitted curve in the direction sought with a large enough effect; inconclusive means small, poorly fitted or top-dose-only effect, or another doubt; inactive means no such curve, though single readings can be large; an effect the other way counts as inactive or inconclusive. Unless noted, on the % scale 0 is the no-effect control and ±100 the full control effect; potency means the concentration at half of the fitted maximal effect.

SMILES | JMJD2E inh | TR SRC2 fluor cs | Tau fibril ThT | Tau fluor cs | Tau FP inhib | TRb SRC2 PPI
Cc1ccc(NS(=O)(=O)c2ccc3[nH]c4c(c3c2)CCCCCC4)cc1Cl | nt | -4% | -6% | 7.1µM*[quencher] | -9% | 1%
COc1ccc2c(c1)OC1(O)COc3cc(OC)c(OC)cc3C1=C2 (configuration not stated) | ? | -9% | 5.6µM* | ? | ? | -2%
O=C(Nc1ccc(N2CCN(C(=O)c3ccccc3)CC2)cc1)c1ccc(Br)o1 | 5% | -4% | ? | -24% | 5% | 2%
Nc1nnc(C(F)(F)F)s1 | 1% | 1% | -5% | 0% | -4% | 7%
COc1ccc(Cl)cc1NC(=O)N1CCC(CN2CCc3ccccc3C2)CC1 | nt | 56µM*[quencher] | -5% | -4% | -11% | -26%
O=C(O)c1ccc(S(=O)(=O)N(Cc2cccs2)CC2CCCO2)cc1 (configuration not stated) | 1% | 1% | 5% | -7% | 0% | 1%
CC(/C=C/c1ccco1)=N\NC(=O)c1cccnc1 | ? | 3% | 28µM* | -26% | ? | 4%
CCN1C(=O)/C(=C/C=C2/CCCN2C)OC1=S | 11µM* | 24% | ? | -23% | -12% | -30%
Cn1c(-c2c(N)n(CCc3ccccc3)c3nc4ccccc4nc23)nc2ccccc21 | -17% | 0% | ? | 13µM*[quencher] | 9% | -5%
O=C1NC(=S)/C(=C\c2ccc(-c3ccccc3Cl)o2)S1 | -24% | 1%[53 µM] | 7.9µM* | ? | ? | 0%[53 µM]
CC(C(=O)Nc1ccc(C(=O)O)cc1)N1C(=O)c2ccccc2C1=O (configuration not stated) | 4% | 1% | -14% | -11% | -7% | 4%
Cc1ccccc1NC1(C#N)C(=O)Nc2ccccc21 (configuration not stated) | -2% | -2% | ? | -20% | -6% | 0%
O=S(=O)(NCC(Nc1ccc(Cl)cc1)c1ccccc1)c1ccccc1 (configuration not stated) | -5% | 0% | 8% | 8.9µM*[quencher] | -2% | 1%
CCCn1c2ccccc2c2cnn(CC(=O)Nc3ccccc3OC)c(=O)c21 | nt | ? | -1% | -10% | -6% | -3%
Cc1cccc(-n2c(C)cc(/C=C3\NC(=O)NC3=O)c2C)c1 | ? | -1% | -17% | -12% | -2% | 8%
CC(C)Oc1ccc(CNC(=O)c2sc3ncccc3c2-n2cccc2)cc1 | nt | -2% | 2% | 2% | -6% | 9%
NC(=S)N/N=C/c1ccc(-c2ccc([N+](=O)[O-])cc2)o1 | -25% | -5% | 7.9µM* | ? | ? | -11%
C/C(=N\Nc1ccc(Cl)c(Cl)c1)c1ccc(-n2ccnc2)cc1 | -15% | -3% | ? | 14µM*[quencher] | 2% | 2%
CC[n+]1c(/C=C/Nc2ccccc2)sc2ccccc21 | -3% | 45µM*[fluorescent] | ? | 28µM*[fluorescent] | 1% | ?
Cc1ccccc1OCCNc1cc(N2CC(C)NC(C)C2)ccc1[N+](=O)[O-] (configuration not stated) | 3% | -1% | 18µM* | ? | ? | 2%
CCC(=O)/C=C1/Sc2ccccc2N1CC | -5% | -3% | ? | -7% | -4% | 2%
CC1Cc2cc(S(=O)(=O)NCc3ccccc3Cl)ccc2N1C(=O)C1CCC1 (configuration not stated) | nt | -29% | -5% | -10% | 3% | -1%
C=CCCC(=O)Nc1nc(C)c(-c2csc(Nc3cc(OC)ccc3OC)n2)s1 | ? | -7% | 14µM* | 14µM*[quencher] | 13% | -7%
COc1ccc(N2CC(C(=O)N/N=C/c3cc([N+](=O)[O-])ccc3O)CC2=O)cc1 (configuration not stated) | 25µM* | -3% | ? | -19% | -2% | 7%
CC(C)Cc1c(O)nc(SCC(=O)Nc2ccc3c(c2)CCC3)[nH]c1=O | -4% | 1% | -11% | 0% | 7% | -2%
SMILES | JMJD2E inh | TR SRC2 fluor cs | Tau fibril ThT | Tau fluor cs | Tau FP inhib | TRb SRC2 PPI
O=C(/C(=C/O)N=Nc1cccc(C(F)(F)F)c1)c1ccccc1 | -3% | -4% | ? | -23% | -12% | -2%
CC(Sc1nc(N)c2c3c(sc2n1)CSC(C)(C)C3)C(=O)Nc1ccccc1 (configuration not stated) | 2% | -1% | -4% | -29% | -15% | -13%
Cc1cc2cc(C(c3nnnn3Cc3ccco3)N3CCc4ccccc43)c(=O)[nH]c2cc1C (configuration not stated) | ? | -9% | 25µM* | -28% | ? | -7%
COc1ccc(C(=O)NNC(=S)NC(=O)/C=C/c2cccs2)cc1 | 12% | -1% | -5% | 9%[2.34 µM] | 4% | -1%
COc1ccc(Oc2c(O)c3ccccc3n(C)c2=O)cc1 | ? | 0% | -12% | -5% | -10% | 2%
CCOc1cc(C2C3=C(CCCC3=O)N(C)C3=C2C(=O)CCC3)cc(Cl)c1O | ? | -2% | -13% | -9% | -2% | 4%
Cc1ccc(C(C)C)cc1NC(=O)Nc1ccc([N+](=O)[O-])cc1 | -7% | 1% | ? | 7.9µM*[quencher] | 32µM* | 4%
CCCc1cc(=O)[nH]c(SCC(=O)NC)n1 | 2% | -1% | 0% | -1% | -1% | 7%
OC[C@@H]1[C@@H](c2ccc(Cl)cc2)C(c2cccc(Cl)c2)=NN1c1ccccc1 | nt | -6% | ? | 11µM*[quencher] | ? | 0%
CCOC(=O)c1ccc(CN(Cc2ccc(F)cc2)S(=O)(=O)c2ccc(F)c(C(=O)Nc3ccccc3C(F)(F)F)c2)cc1 | nt | -3% | 2% | -6% | -11% | 3%
COc1ccc(NC(=O)CSc2nc(-c3ccc(OC)cc3)[nH]c2-c2ccc(F)cc2)cc1 | nt | -1% | -9% | ? | -9% | -4%
CCCCn1c(=N)n(CCCOc2ccc(F)cc2)c2ccccc21 | nt | 1% | 0% | 2% | 6% | -9%
O=S(=O)(C/C(=C/CO)S(=O)(=O)c1ccccc1)c1ccccc1 | 3% | 0% | 3.5µM* | -14% | ? | -14%
CC1=NN(c2ccccc2)C(=O)/C1=C/c1cccs1 | ? | -2% | ? | -15% | -5% | -21%
O=C1C(NS(=O)(=O)c2ccccc2)=C(N2CCN(c3ccc(F)cc3)CC2)C(=O)c2ccccc21 | -5% | -2% | 6.3µM* | 10µM*[quencher] | -12% | 10%
